# HTT aggregate: reduces HttQ103-GFP aggregates in PC12 cells; PC12 HttQ103-GFP aggregates, Acumen cytometry, 40 h; Potency, µM (titrated, usually from 46.1 µM), inactives show at the top dose activity change, negative = inhibition, actives largely listed as inhibitors; 220,000 tested, 1.1% active; further: on the % scale 0 is the no-effect control and ±100 the full control effect; nearly all actives have a fitted effect of over 60% in size
#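 Steps: seed 1500 PC12 HTTQ103-GFP cells/well; add tebufenozide, 100 nM final; add compound titration; add ATPLite reagent; quantify GFP aggregates by laser scanning cytometry.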
# ALDH1A1 block: ALDH1A1 (human) enzyme inhibition. Purified ALDH1A1, NADH fluorescence, propionaldehyde substrate. Potency, µM (top dose mostly 75.3 µM), for inactives: at the highest dose activity, negative = inhibition, actives largely listed as inhibitors. 220,000 tested, 7.3% active; active means well fitted inhibition curve with a large enough effect, not every such curve was filed as active; inconclusive means small, poorly fitted or top-dose-only effect, or another doubt; inactive means no such curve, though single readings can be large or run the other way;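 further: plate controls were no enzyme wells and a reference inhibitor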
# Target sequence (P00352 whole entry, looked up): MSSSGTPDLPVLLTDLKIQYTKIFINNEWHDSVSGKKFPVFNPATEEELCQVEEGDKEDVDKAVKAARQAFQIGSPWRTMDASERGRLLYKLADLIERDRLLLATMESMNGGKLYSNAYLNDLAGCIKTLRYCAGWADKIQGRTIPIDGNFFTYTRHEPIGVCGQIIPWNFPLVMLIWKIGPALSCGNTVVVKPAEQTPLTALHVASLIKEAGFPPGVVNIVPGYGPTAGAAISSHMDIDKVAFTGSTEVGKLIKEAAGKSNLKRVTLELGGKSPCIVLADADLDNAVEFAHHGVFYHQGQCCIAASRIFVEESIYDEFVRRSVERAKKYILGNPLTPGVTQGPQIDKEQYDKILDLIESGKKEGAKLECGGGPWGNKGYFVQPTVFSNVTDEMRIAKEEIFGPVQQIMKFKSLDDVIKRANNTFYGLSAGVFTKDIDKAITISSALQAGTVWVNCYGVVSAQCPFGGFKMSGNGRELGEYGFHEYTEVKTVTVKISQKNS
# HPGD inh: HPGD (human) dehydrogenase inhibition | P15428 | purified HPGD, NADH fluorescence kinetic, PGE2 substrate | Potency, µM, inactives show top-dose activity change, negative = inhibition, most hits filed as inhibitors | 150,000 tested, 4.3% active | AID 894; active means well fitted inhibition curve with a large enough effect, not every such curve was filed as active; inconclusive means small, poorly fitted or top-dose-only effect, or another doubt; inactive means no such curve, though single readings can be large or run the other way; further: on the % scale 0 is the no-effect control and ±100 the full control effect
# Target sequence (P15428 whole entry, looked up): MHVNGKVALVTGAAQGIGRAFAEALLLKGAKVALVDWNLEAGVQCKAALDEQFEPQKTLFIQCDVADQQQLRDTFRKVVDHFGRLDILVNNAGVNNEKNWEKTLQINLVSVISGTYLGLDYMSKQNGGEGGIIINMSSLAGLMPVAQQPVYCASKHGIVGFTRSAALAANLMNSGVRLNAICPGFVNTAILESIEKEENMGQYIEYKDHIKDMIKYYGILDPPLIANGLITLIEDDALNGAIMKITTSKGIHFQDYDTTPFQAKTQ
#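 NADH formation kinetics: reaction with 30 uM PGE2 and 1 mM NAD+ (final), 20 nM enzyme, Tris-HCl pH 8 with Tween 20, after 15 min compound preincubation at room temperature. Fluorescence change, last versus first of five reads.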
# Luc counter: counter-screen: inhibitors of Kinase-Glo firefly luciferase; Kinase-Glo luciferase, ATP luminescence, 8 min; 200,000 tested, 0.28% active; AID 1379; Potency, µM (top dose mostly 38.3 µM), for inactives: at the top dose activity change, negative = inhibition, usual class: inhibitors; Q27757; further: on the % scale 0 is the no-effect control and ±100 the full control effect; nearly all actives have a fitted effect of over 60% in size
#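 Recombinant Kinase-Glo luciferase, 10 uM ATP (linear range), luciferin; imidazole pH 7.2 / KCl / MgCl2 / Tween / BSA buffer; 8 min RT; luminescence.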
# LMNA splice mod: changes lamin A minigene splicing in HeLa cells; HeLa LMNA splicing GFP/RFP minigene ratio, 48 h; Potency, µM (highest dose often 46.1 µM), for inactives: top-dose ratio change, negative = inhibition, most hits filed as inhibitors; 200,000 tested, 0.01% active; active means well fitted inhibition curve with a large enough effect in the signal ratio, with a control signal flat, not every such curve was filed as active; inconclusive means small, poorly fitted or top-dose-only effect, or effect the other way, or a change in a side signal; the % refers to the signal ratio; further: on the % scale 0 is the no-effect control and ±100 the full control effect
#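 S3 HeLa stable clones carrying a lamin A-EGFP splicing minigene plus DsRed2 were seeded at 600 cells/well in Opti-MEM with 2% FBS, pin-dosed and incubated 48 h at 37°C. Acumen cytometry (488 nm) gave the GFP/RFP total-intensity ratio.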
# HTT ATP protect: cytoprotection in Huntington HTT-Q103 PC12 cell model. 230,000 tested, 0.14% active. PC12 HTT-Q103 induced, cytoprotection, ATP luminescence, 40 h. Potency, µM (series often up to 56.4 µM), without a hit: cytoprotection (ATP increase), actives largely listed as activators. AID 1471; further: % of control where 0% means no effect; nearly all actives have a fitted effect of over 45% in size
#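 Stable PC12 Q103-GFP cells in serum-supplemented, phenol red-free DMEM; induction by tebufenozide at 100 nM final; compound dose series; cell viability quantified luminescently from ATP.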
# The depositor's hits bear a star; u = inconclusive; x = no result given; [ ] = another dose, or the depositor's remark. Most compounds without a hit are left out; they make up all but 9% or so of the library. Unless noted, the call rests on the fitted dose curve; in most records, active means well fitted curve in the direction sought with a large enough effect; inconclusive means small, poorly fitted or top-dose-only effect, or another doubt; inactive means no such curve, though single readings can be large; an effect the other way counts as inactive or inconclusive. Potency means the concentration at half of the fitted maximal effect.
SMILES,HTT aggregate,ALDH1A1 block,HPGD inh,Luc counter,LMNA splice mod,HTT ATP protect
CCOC(=O)c1sc2nc3c(cc2c1N)COC(C)(C)C3,-12.6%,u,-19.4%,-0.6%,-13.6%,5.0%[10 µM]
Cc1ccc(-n2cc[nH]c2=S)cc1C,3.5%,u,22.4µM*,0.5%,-6.9%,5.0%[10 µM]
Cc1cc(C(=O)CN2CCCC2)c(C)n1-c1ccc(Cl)cc1,-17.0%,-2.4%,x,0.6%,x,9.6%
CCOC(=O)c1cccc(NC(=O)/C=C/c2cccc([N+](=O)[O-])c2)c1,x,12.4%,-12.7%,-2.3%,-1.9%,u
Cc1nn(Cc2ccc(Cl)cc2Cl)c(C)c1NC(=O)CCl,3.55µM*,8.91µM*,-11.7%,-0.6%,u,-5.1%[10 µM]
O=C(NCCSc1c[nH]c2ccccc12)c1ccco1,12.6%,-1.9%,15.8µM*,-1.6%,-17.3%,5.1%
Cc1nc2ccccc2c(=O)n1/N=C/c1ccccn1,-5.6%[9.22 µM],-8.1%,-8.1%,1.0%,0.2%,-21.9%
CCCCn1c(O)c(/C=C/C=C/C=Nc2ccccc2)sc1=S,14.6%,17.8µM*,x,8.91µM*,u,-19.2%
Cc1cc(C(=O)CCl)c(C)n1-c1cccc([N+](=O)[O-])c1,u,0.316µM*,x,2.3%,-12.0%[46 µM],3.7%[10 µM]
O=C(NC(=S)Nc1c(F)cc(F)cc1Br)c1ccc2c(c1)OCCO2,10.7%,u,x,1.9%,x,-20.6%
COC(=O)/C(=C/c1cn(C(C)=O)c2ccccc12)[N+](=O)[O-],4.9%[9.22 µM],x,x,x,x,24.7%[10 µM]
C=CCOC(=O)C1=C(C)NC(=S)NC1c1cccs1 (stereo not given),3.2%,2.24µM*,-6.9%,-0.6%,-1.0%,-0.7%[10 µM]
Cc1ccc(NC(=O)c2ccco2)c([N+](=O)[O-])c1,13.7%,u,x,-3.7%,-0.7%[46 µM],-31.6%
CC(=O)c1c(C)oc2ccc(N(C(C)=O)S(=O)(=O)c3ccc(Cl)c([N+](=O)[O-])c3)cc12,11.2µM*,u,-29.2%,2.0%,u,-105.5%
CCCCn1nc2cc(C(=O)NC3CCc4ccccc43)ccc2c1OCC (stereo not given),u,u,u,2.0%,-11.0%,11.9%[10 µM]
Cc1cccc(/C=C(\C(=O)C(=O)O)c2ccc3ccccc3n2)c1,-2.1%,7.94µM*,x,-0.2%,u,-56.6%
Cc1cc(C(=O)O)ccc1-n1c(C)ccc1C,x,x,x,x,x,4.0%[0.074 µM]
O=C(O/N=C\c1ccc(N2CCOCC2)c([N+](=O)[O-])c1)c1ccccc1Cl,8.4%,1.58µM*,-15.3%,-7.5%,6.0%,1.2%
NC(=O)c1ccccc1N/C=C/C(=O)c1ccc(F)cc1,-17.1%,u,-20.9%,7.94µM*,12.2%,-66.7%
O=C(CCl)c1ccc2[nH]c(=O)oc2c1,3.3%[9.22 µM],0.282µM*,x,x,-3.7%[46 µM],24.6%[10 µM]
O=C(Nc1ccc(Cl)cc1)N1CCN(c2ccc3nnc(-c4ccc(F)cc4)n3n2)CC1,22.4µM*,28.2µM*,u,-1.0%,u,-13.6%[10 µM]
O=C(CCS(=O)(=O)c1ccc(Cl)cc1)NCCc1c[nH]c2ccccc12,12.4%,28.2µM*,x,4.7%,-13.8%[46 µM],-25.9%
O=C1NC(=S)S/C1=C\c1coc2ccc(O)cc2c1=O,6.6%[9.22 µM],u,x,x,x,-20.4%[10 µM]
CCN1/C(=C\C=C(C(C)=O)C(C)=O)Sc2ccccc21,-3.3%,-6.2%,x,-1.2%,x,-57.7%
CCn1c(=O)c(C(=O)Nc2ccsc2C(=O)OC)c(O)c2ccccc21,7.08µM*,u,u,0.3%,-9.2%,u
SMILES,HTT aggregate,ALDH1A1 block,HPGD inh,Luc counter,LMNA splice mod,HTT ATP protect
CCOc1ccc(NC(=O)c2ccccc2NS(=O)(=O)c2ccc(F)cc2)c([N+](=O)[O-])c1,11.2µM*,5.2%,-17.6%,-0.5%,u,6.2%[10 µM]
Cc1n[nH]c(=S)n1Cc1ccccc1,-0.4%[9.22 µM],x,x,x,x,2.4%[10 µM]
COc1cccc(N2C(C(C)=O)=NN(c3ccccc3)C2c2ccc(N3CCOCC3)cc2)c1 (stereo not given),11.2µM*,14.1µM*,-6.9%,-6.7%,u,x
O=C(NC1CCCC1)c1cnc2n(c1=O)CCS2,0.1%,u,35.5µM*,-2.1%,6.9%,-15.9%
Fc1ccccc1-c1csc(=Nc2cccnc2)n1CC1CCCO1 (stereo not given),3.4%,2.3%,-27.2%,-2.4%,u,9.1%[10 µM]
CC1CN(C(=O)COC(=O)c2ccc(N)c([N+](=O)[O-])c2)CC(C)O1 (stereo not given),4.9%,u,28.2µM*,3.9%,-3.9%,u
CCOC(=O)c1cc(CC)sc1NC(=O)CSc1nc2ccccc2c(=O)n1Cc1ccco1,16.1%,3.5%,-8.7%,2.3%,u,x
Cc1cc(C(F)(F)F)nn1Cc1ccc(C(=O)NCc2ccco2)o1,-0.2%,17.8µM*,u,-0.3%,15.1%,-30.6%
C=CCSC1=N/C(=C\c2cc(OCC)c(OC(C)=O)c([N+](=O)[O-])c2)C(=O)S1,0.5%,0.3%,6.31µM*,u,7.6%,-15.8%[10 µM]
O=S(=O)(c1cccs1)N1CN(Cc2ccc(Cl)cc2)c2nc3ccccc3nc21,2.5%,-7.6%,-16.8%,-0.8%,-10.4%,-13.2%
COc1ccc(Oc2ncc3ncc(=O)n(C)c3n2)cc1,x,16.6%,x,x,-10.7%,17.4%
CCOc1cc(/C=C2\C(=O)N(CCC#N)N=C2C)ccc1OCC(N)=O,6.8%,-9.1%,x,-1.3%,0.3%[46 µM],-15.1%[10 µM]
CN(Cc1ccco1)c1ncnc2ccc(-c3ccccc3C#N)cc12,x,u,x,x,u,-39.2%
COc1ccc(NC(=O)c2ccc(-c3ccc([N+](=O)[O-])cc3)o2)cc1,19.5%,2.24µM*,x,10.8%,u,-46.3%
COc1ccccc1-c1ccc2ncnc(N(C)C)c2c1,x,-8.4%,14.1µM*,-4.4%,u,-37.5%
COC(=O)c1cc(=O)n(Cc2ccc(F)cc2)c(=Nc2ccccc2)s1,-18.9%[9.22 µM],x,x,x,x,-23.5%[10 µM]
N#CC1=C(SCc2ccccc2Cl)NC(=O)C(C(N)=O)C1 (stereo not given),-6.6%,15.8µM*,-9.2%,-1.2%,-1.2%,1.2%[10 µM]
O=S(=O)(c1ccc(Cl)cc1)N1CCSC1c1ccco1 (stereo not given),-15.9%,u,-3.8%,-2.3%,12.8%,-2.3%
CN1CCN(C(=O)c2ccc(N(C)S(=O)(=O)c3cccs3)cc2)CC1,2.9%,11.0%,x,0.7%,17.0%[46 µM],-13.9%
CCOC(=O)c1c(C)c(C(=O)N2CCCCCC2)c(C)n1C,-31.6%,0.4%,15.8µM*,-1.4%,-4.3%,-0.7%

# High-throughput results (PubChem BioAssay)
